PubChem BioAssay (EPA / NIEHS)
The source made the active and inactive calls. Rule for the calls: active = hit-call score of the fitted dose curve at least 0.9, where 1 is the maximum; inactive = score below 0.9.

Tests used:
Conditions in all cases: mRNA level, 48 h; actives raise or lower the signal
Caspase-3 (Homo sapiens) = Caspase-3 (Homo sapiens) (UniProt P42574); assay: LTEA_HepaRG_CASP3: Life Technologies and Expression Analysis (LTEA) Assay for cysteine-aspartic acid protease (CASP3) using HepaRG (AID 2283477)
Caspase-3 (Homo sapiens), sequence (P42574 whole entry, looked up): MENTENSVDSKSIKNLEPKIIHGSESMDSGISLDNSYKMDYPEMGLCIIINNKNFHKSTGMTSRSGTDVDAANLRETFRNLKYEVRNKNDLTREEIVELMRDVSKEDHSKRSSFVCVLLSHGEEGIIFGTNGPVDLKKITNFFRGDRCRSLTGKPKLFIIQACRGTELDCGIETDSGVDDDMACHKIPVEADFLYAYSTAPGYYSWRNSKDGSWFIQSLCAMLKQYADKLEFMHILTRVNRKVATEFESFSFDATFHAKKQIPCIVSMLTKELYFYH
Method in brief: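 In HepaRG liver cells dosed for 48 h at up to 100 uM (eight-point, duplicate), CASP3 expression changes are scored by qRT-PCR. Activity is fitted in both directions with 0.5% DMSO as baseline.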

[1] = read-out: Cytochrome P450 (CYP24A1), CYP24A1 (gene 1591); assay: LTEA_HepaRG_CYP24A1: Life Technologies and Expression Analysis (LTEA) Assay for Cytochrome P450 (CYP24A1) using HepaRG (AID 2283478)
Method in brief: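 Human liver HepaRG cultures receive each chemical for 48 h across an eight-point half-log series topping at 100 uM in 0.5% DMSO. Induction or suppression of CYP24A1 mRNA is scored relative to vehicle after housekeeping-gene normalization.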

[2] = read-out: Cytochrome P450 (CYP1A2), CYP1A2 (gene 1544); assay: LTEA_HepaRG_CYP1A2: Life Technologies and Expression Analysis (LTEA) Assay for Cytochrome P450 (CYP1A2) using HepaRG (AID 2283479)
Method in brief: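 Assesses CYP1A2 mRNA in human HepaRG liver cells after 48 h chemical exposure at up to 100 uM. Values come from qRT-PCR with bidirectional curve fitting relative to DMSO.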

[3] = read-out: cysteine-aspartic acid protease (CASP8), CASP8 (gene 841); assay: LTEA_HepaRG_CASP8: Life Technologies and Expression Analysis (LTEA) Assay for cysteine-aspartic acid protease (CASP8) using HepaRG (AID 2283480)
Method in brief: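 CASP8 transcript measured by TaqMan qRT-PCR with ACTB/GAPDH/POLR2A normalization, after 48 h chemical exposure of HepaRG cells in serum-free induction medium. Eight concentrations, top 100 uM, half-log steps, 0.5% DMSO vehicle; fits in both directions versus DMSO.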

[4] = read-out: Cytochrome P450 (CYP2B6), CYP2B6 (gene 1555); assay: LTEA_HepaRG_CYP2B6: Life Technologies and Expression Analysis (LTEA) Assay for Cytochrome P450 (CYP2B6) using HepaRG (AID 2283481)
Method in brief: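 Using 48 h treatment of HepaRG cells in serum-free induction medium, concentrations spanned half-log steps from 100 uM in 0.5% DMSO vehicle. CYP2B6 mRNA induction or loss is scored by qRT-PCR against DMSO.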

[5] = read-out: Cytochrome P450 2C19 (Homo sapiens) (UniProt P33261); assay: LTEA_HepaRG_CYP2C19: Life Technologies and Expression Analysis (LTEA) Assay for CYP2C19 using HepaRG (AID 2283482)
Method in brief: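 Human HepaRG liver cells received test chemicals for 48 h (highest 100 uM, half-log dilutions in 0.5% DMSO). CYP2C19 mRNA induction or loss is read by multiplexed qRT-PCR and fitted in both directions versus vehicle.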

CYP2C8 (gene 1558) = assay: LTEA_HepaRG_CYP2C8: Life Technologies and Expression Analysis (LTEA) Assay for CYP2C8 using HepaRG (AID 2283483)
Method in brief: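 CYP2C8 expression measured by TaqMan qRT-PCR and normalized to three housekeeping genes. HepaRG cultures were treated for 48 h with an eight-point half-log series topping at 100 uM, vehicle 0.5% DMSO, duplicates; fitted both directions against DMSO.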

CYP2C9 (gene 1559) = assay: LTEA_HepaRG_CYP2C9: Life Technologies and Expression Analysis (LTEA) Assay for CYP2C9 using HepaRG (AID 2283484)
Method in brief: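 CYP2C9 transcript level, quantified by TaqMan qRT-PCR against three housekeeping genes, was fitted bidirectionally relative to 0.5% DMSO. HepaRG cultures were treated 48 h, in duplicate, at eight half-log concentrations topping at 100 uM.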

CYP2E1 (gene 1571) = assay: LTEA_HepaRG_CYP2E1: Life Technologies and Expression Analysis (LTEA) Assay for CYP2E1 using HepaRG (AID 2283485)
Method in brief: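 Assay uses 48 h exposure of HepaRG hepatic cells, eight concentrations to 100 uM. Expression of CYP2E1 is quantified by TaqMan qRT-PCR with ACTB, GAPDH and POLR2A normalization; curves fitted in both directions relative to vehicle.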

CYP4A11 (gene 1579) = assay: LTEA_HepaRG_CYP4A11: Life Technologies and Expression Analysis (LTEA) Assay for CYP4A11 using HepaRG (AID 2283486)
Method in brief: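 Readout is CYP4A11 mRNA induction or suppression (qRT-PCR, ACTB/GAPDH/POLR2A normalization) in human HepaRG cells after 48 h chemical treatment, concentrations to 100 uM in 0.5% DMSO, fitted bidirectionally against vehicle.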

[6] = read-out: Cytochrome P450 3A4 (Homo sapiens) (UniProt P08684); assay: LTEA_HepaRG_CYP3A4: Life Technologies and Expression Analysis (LTEA) Assay for CYP3A4 using HepaRG (AID 2283487)
Method in brief: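 CYP3A4 transcript measured by TaqMan qRT-PCR and normalized to three housekeeping genes after 48 h chemical exposure of human HepaRG cells. Top concentration 100 uM, half-log steps, 0.5% DMSO vehicle; gain or loss fitted against DMSO baseline.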

[7] = read-out: DNA damage-inducible transcript 3 (DDIT3), DDIT3 (gene 1649); assay: LTEA_HepaRG_DDIT3: Life Technologies and Expression Analysis (LTEA) Assay for DNA damage-inducible transcript 3 (DDIT3) using HepaRG (AID 2283488)
Method in brief: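 Eight-point concentration-response (100 uM highest, half-log dilutions) in HepaRG, 48 h, duplicate wells. Endpoint: qRT-PCR mRNA, normalized (ACTB, GAPDH, POLR2A), bidirectional fitting with DMSO as baseline.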

[8] = read-out: Pro-epidermal growth factor (Homo sapiens) (UniProt P01133); assay: LTEA_HepaRG_EGF: Life Technologies and Expression Analysis (LTEA) Assay for Epidermal growth factor (EGF) using HepaRG (AID 2283489)
Method in brief: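 EGF expression changes in human HepaRG cells are scored by bidirectional fitting relative to 0.5% DMSO controls. Chemicals are tested at eight half-log concentrations up to 100 uM for 48 h in serum-free induction medium.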

[9] = read-out: Early growth response protein 1 (EGR1) transcription factor, EGR1 (gene 1958); assay: LTEA_HepaRG_EGR1: Life Technologies and Expression Analysis (LTEA) Assay for Early growth response protein 1 (EGR1) transcription factor using HepaRG (AID 2283490)
Method in brief: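 EGR1 transcript levels quantified by qRT-PCR (Fluidigm arrays) against three housekeeping genes after 48 h chemical exposure of HepaRG cells. Eight-point half-log series topping at 100 uM, 0.5% DMSO vehicle, analyzed for gain or loss.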

[10] = read-out: Ezrin (EZR), EZR (gene 7430); assay: LTEA_HepaRG_EZR: Life Technologies and Expression Analysis (LTEA) Assay for Ezrin (EZR) using HepaRG (AID 2283491)
Method in brief: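 HepaRG, 48 h chemical exposure, 8-pt half-log series from 100 uM, 0.5% DMSO vehicle, duplicates. Read-out: EZR mRNA by TaqMan qRT-PCR (Fluidigm array), housekeeping-normalized; bidirectional curve fit vs DMSO baseline.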

[11] = read-out: Cytochrome P450 3A7 (Homo sapiens) (UniProt P24462); assay: LTEA_HepaRG_CYP3A7: Life Technologies and Expression Analysis (LTEA) Assay for CYP3A7 using HepaRG (AID 2283492)
Method in brief: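 Cells were thawed, plated, cultured 48 h, then treated for a further 48 h with chemicals (eight-point half-log series from 100 uM, 0.5% DMSO). RNA was isolated and CYP3A7 expression quantified by qRT-PCR normalised to ACTB, GAPDH and POLR2A.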

CYP3A5 (gene 1577) = assay: LTEA_HepaRG_CYP3A5: Life Technologies and Expression Analysis (LTEA) Assay for CYP3A5 using HepaRG (AID 2283493)
Method in brief: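 Readout was CYP3A5 mRNA by qRT-PCR. HepaRG cultures were exposed for 48 h in serum-free induction medium to chemicals at up to 100 uM, and responses were fitted in both directions relative to DMSO vehicle.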

[12] = read-out: Fatty Acid-Binding Protein 1 (FABP1), FABP1 (gene 2168); assay: LTEA_HepaRG_FABP1: Life Technologies and Expression Analysis (LTEA) Assay for Fatty Acid-Binding Protein 1 (FABP1) using HepaRG (AID 2283494)
Method in brief: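 FABP1 expression by TaqMan qRT-PCR, normalised to three housekeeping genes, in HepaRG cells after 48 h chemical treatment. Eight-point half-log series topping at 100 uM in 0.5% DMSO, duplicates; gain or loss fitted relative to vehicle.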

[13] = read-out: Cytochrome P450 4A22 (Homo sapiens) (UniProt Q5TCH4); assay: LTEA_HepaRG_CYP4A22: Life Technologies and Expression Analysis (LTEA) Assay for Cytochrome P450 4A22 (CYP4A22) using HepaRG (AID 2283495)
Method in brief: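 Cryopreserved HepaRG cells, plated and cultured 48 h, then switched to serum-free induction medium and treated 48 h (duplicates, up to 100 uM, half-log steps, 0.5% DMSO). Expression change of CYP4A22 was fitted bidirectionally against vehicle.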

[14] = read-out: Cytochrome P450 7A1 (Homo sapiens) (UniProt P22680); assay: LTEA_HepaRG_CYP7A1: Life Technologies and Expression Analysis (LTEA) Assay for Cytochrome P450 7A1 (CYP7A1) using HepaRG (AID 2283496)
Method in brief: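 Using 0.5% DMSO as vehicle and baseline, chemicals were tested in duplicate over an 8-point range from 100 uM on HepaRG cells for 48 h; qRT-PCR signals were normalised to ACTB, GAPDH and POLR2A.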

Measured: AC50

Cytochrome P450 3A4 (Homo sapiens), sequence (P08684 whole entry, looked up): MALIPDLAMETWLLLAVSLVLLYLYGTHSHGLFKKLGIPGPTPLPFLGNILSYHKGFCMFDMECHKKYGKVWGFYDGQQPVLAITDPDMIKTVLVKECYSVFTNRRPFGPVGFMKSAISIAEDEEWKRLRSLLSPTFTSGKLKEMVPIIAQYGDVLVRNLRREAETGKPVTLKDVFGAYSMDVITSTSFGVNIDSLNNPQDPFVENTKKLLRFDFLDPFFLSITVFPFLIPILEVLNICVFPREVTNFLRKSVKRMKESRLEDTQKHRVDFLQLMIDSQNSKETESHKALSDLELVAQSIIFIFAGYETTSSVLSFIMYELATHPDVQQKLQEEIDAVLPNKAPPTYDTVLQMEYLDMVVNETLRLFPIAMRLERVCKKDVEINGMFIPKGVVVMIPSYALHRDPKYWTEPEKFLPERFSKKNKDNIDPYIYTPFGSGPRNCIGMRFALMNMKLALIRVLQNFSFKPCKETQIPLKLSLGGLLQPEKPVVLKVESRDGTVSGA
Cytochrome P450 3A7 (Homo sapiens), sequence (P24462 whole entry, looked up): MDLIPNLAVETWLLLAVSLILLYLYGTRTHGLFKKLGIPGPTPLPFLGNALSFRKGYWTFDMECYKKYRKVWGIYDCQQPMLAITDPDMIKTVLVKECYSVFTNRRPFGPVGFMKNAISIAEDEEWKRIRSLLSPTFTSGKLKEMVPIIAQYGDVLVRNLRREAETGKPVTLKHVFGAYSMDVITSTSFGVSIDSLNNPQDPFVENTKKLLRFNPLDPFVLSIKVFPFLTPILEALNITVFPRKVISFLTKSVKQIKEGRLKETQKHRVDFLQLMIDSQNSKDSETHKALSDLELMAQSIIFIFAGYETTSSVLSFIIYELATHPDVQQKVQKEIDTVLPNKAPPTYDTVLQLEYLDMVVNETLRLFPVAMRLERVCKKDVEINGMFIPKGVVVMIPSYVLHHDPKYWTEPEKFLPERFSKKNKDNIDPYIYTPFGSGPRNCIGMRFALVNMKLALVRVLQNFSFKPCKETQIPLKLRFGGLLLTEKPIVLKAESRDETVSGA
Cytochrome P450 2C19 (Homo sapiens), sequence (P33261 whole entry, looked up): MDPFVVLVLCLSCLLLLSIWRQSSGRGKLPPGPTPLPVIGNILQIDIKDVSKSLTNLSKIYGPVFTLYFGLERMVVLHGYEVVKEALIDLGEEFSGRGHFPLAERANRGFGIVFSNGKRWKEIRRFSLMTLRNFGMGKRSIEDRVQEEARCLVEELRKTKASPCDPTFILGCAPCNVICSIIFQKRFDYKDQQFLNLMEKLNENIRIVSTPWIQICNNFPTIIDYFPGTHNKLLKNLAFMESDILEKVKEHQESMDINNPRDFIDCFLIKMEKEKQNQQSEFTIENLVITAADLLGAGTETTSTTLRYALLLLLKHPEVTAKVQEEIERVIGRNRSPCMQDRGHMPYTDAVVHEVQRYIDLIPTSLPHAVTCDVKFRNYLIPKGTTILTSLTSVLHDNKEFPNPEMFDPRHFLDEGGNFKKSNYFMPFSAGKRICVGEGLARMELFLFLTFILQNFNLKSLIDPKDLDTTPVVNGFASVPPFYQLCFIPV

COCCOc1cc2cc(C(=O)NC3CCN(C(C)C)CC3)n(CC(=O)Nc3ccc(Cl)cn3)c2cn1
active: [2] 2.12 µM | [4] 70.6 µM | [5] 66.8 µM | CYP2C8 (gene 1558) 61.8 µM | CYP2C9 (gene 1559) 62.2 µM | CYP2E1 (gene 1571) 52.6 µM | CYP4A11 (gene 1579) 69.7 µM | [6] 45 µM | [11] 72 µM | CYP3A5 (gene 1577) 15.9 µM | [12] 34.9 µM | [13] 76.7 µM | [14] 41.2 µM
inactive: Caspase-3 (Homo sapiens) | [1] | [3] | [7] | [8] | [9] | [10]

CC(C)CCCCCCOC(=O)c1ccc(C(=O)OCCCCCCC(C)C)c(C(=O)OCCCCCCC(C)C)c1
active: [2] 14.4 µM
inactive: all other assays above

O=C(O)c1cccc(Oc2ccccc2)c1
active: [2] 30 µM | [4] 34.7 µM | [5] 31.2 µM | CYP4A11 (gene 1579) 38.9 µM | [12] 50 µM
inactive: all other assays above

CC1(C)C(=O)N(Br)C(=O)N1Br
active: [2] 37.5 µM | [4] 7.06 µM
inactive: all other assays above

CCOCCO
not listed: [13]
inactive: all other assays above
